High-throughput results as filed in PubChem BioAssay.
Hits are enriched below; roughly 18% of the tested compounds scored in any of these assays.
IL-1B inflam inh – inhibitors of inflammasome signaling (IL-1 beta secretion); THP-1 LPS/ATP IL-1B secretion, AlphaLISA, 16 h; hits give low values; activity change, % at 57.5 µM; 360,000 compounds, 4.7% hits; in the data active means activity change below about -50%; inconclusive means mostly about -30% to -49%; further: on the % scale 0 is the no-effect control and ±100 the full control effect
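Secreted IL-1B measured by AlphaLISA bead assay after 16 h compound exposure of THP-1 cells; compounds (final up to 57.5 uM) added 1 h before LPS (250 ng/mL) and ATP (1.25 mM) stimulation; lower signal means less secretion.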
DT40 TDP1 no CPT – qHTS for Inhibitors of human tyrosyl-DNA phosphodiesterase 1 (TDP1): qHTS in cells in absence of CPT; DT40 Tdp1-/- hTDP1 cells, no CPT, ATP luminescence, 48 h; Potency, µM (doses to about 46.2 µM), without a hit: at the top dose activity change, negative = growth inhibition, usual class: inhibitors; 420,000 compounds, 15% hits; AID 686978, 2013; further: potency means the concentration at half of the fitted maximal effect; on the % scale 0 is the no-effect control and ±100 the full control effect; nearly all actives have a fitted effect of over 55% in size
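DT40 Tdp1-/-;hTDP1 cells, no CPT (DMSO vehicle only), 400 cells/well; compounds pin-transferred; ≥48 hr, 37 °C; CellTiter-Glo 30 min RT dark, luminescence read.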
DT40 TDP1 CPT – growth inhibition of DT40 Tdp1-/-;hTDP1 cells with camptothecin (screen for TDP1 inhibitors); 420,000 compounds, 12% hits; Potency, µM (titrated, usually from 46.2 µM), inactives show top-dose activity change, negative = growth inhibition, usual class: inhibitors; chicken DT40 Tdp1-/-;hTDP1 cells + 20 nM CPT, ATP luminescence, 48 h; further: potency means the concentration at half of the fitted maximal effect; on the % scale 0 is the no-effect control and ±100 the full control effect; nearly all actives have a fitted effect of over 55% in size
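Chicken DT40 Tdp1-/- cells complemented with human TDP1, 400 cells/well, exposed to compounds plus 20 nM camptothecin for at least 48 h at 37 C; viability read as ATP content by CellTiter-Glo luminescence.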
TDP1 block – inhibitors of human tyrosyl-DNA phosphodiesterase TDP1 | AID 485290 | recombinant TDP1, AlphaScreen DNA substrate cleavage | 350,000 compounds, 0.28% hits | Potency, µM (highest dose often 130 µM), without a hit: top-dose activity change, negative = inhibition, most hits filed as inhibitors; further: potency means the concentration at half of the fitted maximal effect; on the % scale 0 is the no-effect control and ±100 the full control effect; nearly all actives have a fitted effect of over 40% in size
Target sequence (Q9NUW8 whole entry, looked up): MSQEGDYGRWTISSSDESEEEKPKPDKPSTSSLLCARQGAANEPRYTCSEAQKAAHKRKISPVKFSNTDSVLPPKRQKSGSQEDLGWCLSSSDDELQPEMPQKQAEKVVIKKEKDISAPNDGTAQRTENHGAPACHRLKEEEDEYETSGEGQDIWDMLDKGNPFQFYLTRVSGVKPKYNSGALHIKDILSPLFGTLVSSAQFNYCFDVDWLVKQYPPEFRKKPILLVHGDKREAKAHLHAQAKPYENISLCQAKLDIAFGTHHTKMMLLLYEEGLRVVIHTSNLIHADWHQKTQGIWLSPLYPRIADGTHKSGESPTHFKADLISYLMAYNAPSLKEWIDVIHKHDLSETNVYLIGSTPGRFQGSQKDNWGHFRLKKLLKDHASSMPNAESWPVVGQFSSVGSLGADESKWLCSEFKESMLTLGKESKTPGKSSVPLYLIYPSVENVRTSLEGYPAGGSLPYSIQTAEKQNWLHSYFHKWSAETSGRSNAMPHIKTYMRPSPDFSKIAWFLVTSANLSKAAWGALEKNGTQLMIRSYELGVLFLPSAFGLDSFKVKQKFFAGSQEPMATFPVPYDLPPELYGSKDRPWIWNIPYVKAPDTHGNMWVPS
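Steps: enzyme plus compound, 15 min RT; add biotin/phosphotyrosine-FITC oligonucleotide (15 nM final), react 5 min; add donor/acceptor beads (10 ug/ml final), 10 min; read AlphaScreen. Tdp1 at 1 nM final.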
HepG2 tox – counter-screen for TGF-b inhibitors: cytotoxicity in HepG2 cells. 410,000 compounds, 0.76% hits. Potency, µM (series often up to 46.1 µM), for the others: at the highest dose activity change, negative = cytotoxicity, hits mostly cytotoxic. HepG2 CAGA-GFP viability, ATP luminescence, 18 h; further: potency means the concentration at half of the fitted maximal effect
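CellTiter-Glo luminescence gave cytotoxicity after 18 hours at 37 degrees C. The cells were HepG2 CAGA-GFP in 1% FBS DMEM, stimulated with 500 pg/mL TGF-beta after compound addition. %Activity was normalised to no-cell wells (complete cell-killing) and DMSO (no toxicity), and curves were fitted and classified.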
TGFb SMAD3 inh – blocks TGF-b signaling; AID 588855; Potency, µM (doses to about 46.1 µM), for inactives: top-dose activity, negative = inhibition, usual class: inhibitors; 410,000 compounds, 1.2% hits; HepG2 CAGA-GFP TGF-b/SMAD3 reporter, GFP fluorescence, 18 h; TGF-beta stimulated, 500 pg/mL final; further: potency means the concentration at half of the fitted maximal effect; on the % scale 0 is the no-effect control and ±100 the full control effect; nearly all actives have a fitted effect of over 65% in size
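TGF-beta reporter screen: HEPG2 CAGA-GFP, 1% FBS, 500 pg/mL TGF-beta final, 18 h; per-cell GFP summed per well; curves fitted and categorized by class.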
Active calls of the source: *; u = inconclusive; x = no result given; [ ] = dose if it differs, or a comment. Unless noted, the call rests on the fitted dose curve; in most records, active means well fitted curve in the direction sought with a large enough effect; inconclusive means small, poorly fitted or top-dose-only effect, or another doubt; inactive means no such curve, though single readings can be large; an effect the other way counts as inactive or inconclusive.

SMILES	IL-1B inflam inh	DT40 TDP1 no CPT	DT40 TDP1 CPT	TDP1 block	HepG2 tox	TGFb SMAD3 inh
O=C(CNC(=O)c1ccccc1Cl)OC(C(=O)Nc1cc(C(F)(F)F)ccc1Cl)c1ccccc1 (configuration not stated)	x	x	x	-3%	x	x
CCOC(=O)CC(=O)Nc1ncnc2c1C(c1ccccc1)c1c(ccc3ccccc13)O2 (configuration not stated)	x	x	x	1%	-35%	u
Cc1[nH]c2ccc(C(=O)N3CCCCC3)cc2c1C	-2	u	-11%	3%	12%	-1%
CCN(CC)c1ccc(S(=O)(=O)N2CCCCC2)cc1NC(=O)CN1C(=O)NC2(CCCC2)C1=O	u	u	-26%	-11%	-26%	17%
Cc1ccc(S(=O)(=O)N2CCN(c3nc(C#N)nc4ccccc34)CC2)cc1	x	x	x	-1%	x	x
Cc1c(Cl)cccc1NC(=O)c1cc(-c2ccccc2O)n[nH]1	-60*	u	u	-2%	-43%	u
CCCc1cc(NCCCN2CCOCC2)n2c(nc3ccccc32)c1C#N	u	21µM*	16µM*	-1%	2%	15%
O=C(Nc1ccc(Br)cc1)c1ccccc1Br	-56*	19%	-10%	1%	-2%	15%
Cc1ccc(SCC(=O)OCC(=O)N(C)CC(=O)Nc2ccc(F)cc2)cc1C	13	-2%	7%	-4%	0%	16%
COc1ccc(C(CNc2ccc(S(=O)(=O)N3CCCC3)cc2[N+](=O)[O-])N2CCCC2)cc1 (configuration not stated)	-29	u	u	6%	-45%	-7%
O=C(Cc1ccccc1F)Nc1cccc(S(=O)(=O)N2CCCCC2)c1	18	21µM*	u	x	-15%	9%
O=c1[nH]c(N2CCN(c3ccccc3)CC2)nc2c1CCCC2	-15	23µM*	u	2%	11%	4%
Cc1ccc2cc(C=O)c(N3CCOCC3)nc2c1C	u	18µM*	u	x	3%	-1%
COc1ncc2nc(-c3ccccc3)c(=O)n(C3CC3)c2n1	x	-5%	-15%	x	x	x
CCC(C)NC(=O)c1ccc(C)c(NC(=O)C2=C(C)OCCS2)c1 (configuration not stated)	-1	-2%	-3%	x	9%	-3%
COc1ccc(CCN(Cc2ccccn2)C(=S)Nc2cccc(C)c2)cc1OC	7	-5%	1%	5%	5µM*	-6%
COc1ccc(-c2cc(C(F)(F)F)nc(SCCC(=O)Nc3ccc(OC)c(OC)c3)n2)cc1	x	15µM*	13µM*	-3%	-50%	0%
CCOC(=O)C1C(=O)NC(SCC(=O)OC)=C(C#N)C1c1ccccc1OCC (configuration not stated)	14	-11%	-5%	2%	-1%	18%
Cc1ccc(NS(=O)(=O)c2cccc(C(=O)NC3CCN(Cc4ccccc4)CC3)c2)c(C)c1	u	u	9.2µM*	x	-57%	u
COc1ccccc1N1CCN(CC(=O)Nc2ccccc2C(=O)NCCc2ccccc2)CC1	14	16µM*	15µM*	5%	-27%	u
CCn1ncc(C2=NOC(C(=O)Nc3cccc(C(C)=O)c3)C2)c1C (configuration not stated)	-14	21µM*	u	1%	4%	15%
CCOc1ccc(N(Cc2ccc(OC)cc2)C(=O)c2ccco2)cc1	u	u	u	3%	13%	-26%
COc1cccc(NC(=O)C(=O)NCCc2csc3nc(-c4ccccc4C)nn23)c1	x	u	u	4%	0%	13%
O=C(C=Cc1ccccc1)Nc1ccccc1	-69*	-25%	-29%	x	-23%	12%
COCC(=O)Nc1ccc2c(c1)[C@@H]1C[C@H](CC(=O)OC)O[C@H](CO)[C@@H]1O2	-18	-11%	19%	x	-42%	-25%
SMILES	IL-1B inflam inh	DT40 TDP1 no CPT	DT40 TDP1 CPT	TDP1 block	HepG2 tox	TGFb SMAD3 inh
CCC1C(=O)NCCN1Cc1ccc2c(c1)CN(Cc1ccc(OC)c(OC)c1)CCO2 (configuration not stated)	x	-25%	0%[9.04 µM]	x	x	x
Cn1c(CCNC(=O)c2ccccc2)nc2cc(NC(=O)C3CCCCC3)ccc21	13	u	u	1%	2%	-4%
O=C1C[C@H](c2ccccc2)[C@@H](c2ccc(Br)cc2)O1	x	x	x	4%[21 µM]	x	x
O=C(COc1ccccc1[N+](=O)[O-])Nc1cccc(S(=O)(=O)N2CCCC2)c1	-1	21µM*	23µM*	2%	-7%	u
CC[C@]12c3[nH]c4cc(-c5ccco5)ccc4c3CCN1C(=O)[C@@H](CC(=O)NCC13CC4CC(CC(C4)C1)C3)C[C@@H]2C(=O)N1CCN(C(=O)C2CC2)CC1	u	23µM*	u	2%[56.1 µM]	-16%	u
CN(C)c1cccc(C(=O)OCC(=O)NC(=O)NCc2ccccc2)c1	9	u	-23%	4%	1%	0%
CC(=O)c1c(C)[nH]c(C(=O)Nc2nccs2)c1C	20	13µM*	12µM*	4%	-3%	-7%
COC(=O)c1c(OCCN2CCCCC2)cc(=O)n2c1CCN(Cc1cccc3nccnc13)CC2	x	-21%	-19%	x	x	x
Cc1ccc(OCCC(=O)NNC(=O)c2ccccc2F)cc1	11	13%	-3%	1%[56.1 µM]	0%	3%
CCc1ccc(S(=O)(=O)NCc2cccn2Cc2cccc(C)c2)cc1	x	u	u	9%	-100%	u
CCOC(=O)c1cc(CC)sc1NC(=O)c1cc([N+](=O)[O-])ccc1N1CCOCC1	72	1.3µM*	3.7µM*	5%	-6%	-2%
CC(C)(C)C(=O)N1CCN(c2nc3c(F)cccc3s2)CC1	x	16µM*	16µM*	3%	5%	8%
COc1ccc(NC(=O)C(c2ccc(C(F)(F)F)cc2)n2c(=O)c(-c3cc4ccccc4[nH]3)nc3ccccc32)cc1 (configuration not stated)	141	u	18µM*	x	x	x
CCOc1ccc2cc(C#N)c(SCC(=O)N3CCC(C)CC3)nc2c1	-3	21µM*	u	3%	-91%	16%
